Sampled rows, rich in hits. Any-hit rate of the full collection: about 2.2%.
Mito fusion act = inhibitors of mitochondrial division or activators of mitochondrial fusion | S. cerevisiae fusion-defective mutant growth rescue, CellTiterGlo 48 h | AID 485298 | 320,000 tested, 0.23% active | Potency, µM (doses to about 46.1 µM), hits mostly activators; also: nearly all actives have a fitted effect of over 45% in size
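Read-out: ATP-based luminescence (CellTiterGlo, 10 min ambient) reporting growth of fusion-defective ts yeast after 48 hours at 37C on glycerol/ethanol YPEG medium in the presence of compound.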
TDP-43 yeast inh = inhibitors of TDP-43 toxicity in yeast; Potency, µM (doses to about 46.1 µM), most hits filed as activators; 410,000 tested, 1.8% active; TDP-43 expressing yeast growth rescue, BacTiter-Glo, 24 h; AID 652104; also: nearly all actives have a fitted effect of over 50% in size
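In this qHTS, compounds that restore growth of yeast expressing TDP-43 appear as activators. Cells (OD600=0.02, galactose medium, raffinose-pregrown) are incubated with compound 24 hr at 30 deg C and growth is quantified by BacTiter-Glo.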
aSyn yeast inh = alpha-synuclein toxicity inhibition in yeast | Yeast expressing alpha-synuclein, growth rescue, BacTiter-Glo, 24 h | Potency, µM (series often up to 46.1 µM), usual class: activators | 370,000 tested, 0.14% active; also: nearly all actives have a fitted effect of over 65% in size
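Readout is rescue of growth in alpha-synuclein-expressing yeast, so inhibitors of toxicity appear as activators. Growth after 24 hr at 30 deg C in galactose medium is quantified by luminescence.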
FUS yeast rescue = rescues growth of FUS-expressing yeast | S. cerevisiae FUS-expressing, growth rescue, OD600, 24 h | Potency, µM (titrated, usually from 76.6 µM), usual class: activators | 390,000 tested, 0.24% active; also: nearly all actives have a fitted effect of over 55% in size
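Steps: raffinose overnight preculture; dilution to OD 0.005 in 2% galactose minimal medium; compound addition (concentration series); 24hr at 30C, 99% humidity; absorbance read at 600 nm.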
Abeta yeast res = restores growth of yeast expressing A-beta42 peptide; yeast expressing A-beta42, growth rescue, OD600, 48 h; response scale: 0% DMSO, 100% iron-clioquinol control; Potency, µM (doses to about 46.1 µM), actives largely listed as activators; 410,000 tested, 0.063% active; also: nearly all actives have a fitted effect of over 55% in size
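Yeast growth medium received pinned compounds, then yeast cells expressing toxic A-beta were added; plates incubated at 30 C for 48 hr. Growth read as absorbance at 600 nm, normalized to DMSO and equimolar FeCl3 plus clioquinol controls.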
Hits are given with their value; - = inactive; ? = inconclusive; . = no result given; [ ] = another dose, or the depositor's remark. Calls follow the shape of the dose curve; as a rule, active = well fitted curve in the direction sought with a large enough effect; inconclusive = small, poorly fitted or top-dose-only effect, or another doubt; inactive = no such curve, though single readings can be large; an effect the other way counts as inactive or inconclusive.

SMILES	Mito fusion act	TDP-43 yeast inh	aSyn yeast inh	FUS yeast rescue	Abeta yeast res
CCN1C(C(=O)c2ccccc2)=C(OC(=O)c2ccc(OC)cc2)c2ccccc2S1(=O)=O	.	-	.	-	-
COc1ccccc1OCCCn1cc(C#N)c2ccccc21	-	35µM	-	-	-
COc1ccc(/C=C/C(=O)c2ccc3c(c2)OCCO3)cc1[N+](=O)[O-]	-	12.6µM	-	-	-
O=C(c1ccc2c(c1)OCO2)N1CCN(S(=O)(=O)c2ccccc2)CC1	-	-	-	.	-
COc1ccc(Cl)cc1NC(=O)CN(C)C(=O)CSc1ccc2c(c1)OCCO2	-	20µM	-	-	-
CCCc1nc2ccc(NC(C)=O)cc2c(=O)n1Cc1ccccc1Cl	-	20µM	-	-	-
CCCCn1nnnc1C(c1ccccc1)N1CCN(c2c(Cl)cncc2Cl)CC1 (stereo not drawn)	.	22µM	-	-	-
Cc1nnc2sc(-c3ccncc3)nn12	-	-	-	-	-
COc1cccc2cc(-c3nc4ccccc4o3)c(=O)oc12	-	3.2µM	3.2µM	-	-
Cn1c(=O)cc(OCCCC(=O)Nc2cc(-c3ccncc3)ccn2)c2ccccc21	.	.	.	-	.
COc1ccc(-c2cncnc2-c2ccc(OC)cc2O)cc1	-	-	-	-	-
CCOc1ccccc1NC(=O)CN1C(=O)COc2ccc(C)cc21	-	11µM	-	-	-
O=C(NC1CC1)C1=C[C@@H](c2csc3ccccc23)C[C@@H](OCc2ccc(CO)cc2)O1	-	14µM	-	?	-
CCCc1ccc(-c2ccc(/C=C/C(=O)O)cc2)nc1	?	-	-	.	-
Cc1ccc(S(=O)(=O)N2CCN(c3nc(-c4cccs4)nc(C)c3C)CC2)cc1	.	.	-	.	.
O=C(/C=C/c1cccc([N+](=O)[O-])c1)NCCSCc1cccc(Cl)c1	?	22.4µM	-	-	-
CCCCCCSc1nsc(NC(C)=O)n1	-	?	-	-	-
O=C(Nc1ccc(Cl)cc1Cl)c1cnn2c1NC(=C1CC1)C=C2C(F)F	.	.	-	.	.
N/C(=N\OC(=O)/C=C/c1ccccc1)c1ccccc1	-	18µM	-	-	-
CCc1ccc(NC(=O)CSc2nnc(-c3ccccc3)n2C)cc1	.	.	-	.	.
O=C(CCCl)Nc1nc2c(s1)CCc1ccccc1-2	-	22µM	-	-	-
O=C(O)c1ccc(N/N=C/c2cccc(C(F)(F)F)c2)cc1	-	12.6µM	-	-	-
c1csc(-c2nc(N3CCN(Cc4ccc5c(c4)OCCO5)CC3)c3ccccc3n2)c1	.	.	-	.	.
Nc1nonc1-n1nnc(C(=O)N/N=C/c2cc(Br)ccc2O)c1CNc1ccccc1	-	-	-	-	-
CCOC(=O)C1CCN(c2ncnc3c2nc2n3CCCCC2)CC1	.	?	.	-	-
SMILES	Mito fusion act	TDP-43 yeast inh	aSyn yeast inh	FUS yeast rescue	Abeta yeast res
CN1C(=O)/C(=N\OC(=O)c2ccccc2Cl)c2ccccc21	-	18µM	-	-	-
CCc1cnc2c(c1SC(C(C)=O)C(=O)N(C)C)c(=O)n(C)c(=O)n2C (stereo not drawn)	.	-	.	-	-
C[C@H]1[C@@H](OC(=O)NCc2ccc(Cl)cc2)CC[C@@]23CCCN2C(=O)CCC[C@@H]13	.	.	.	-	.
CCOc1ccc(CCNC(=O)c2ccc3c(c2)N(Cc2ccccc2)C(=O)c2ccccc2S3=O)cc1OCC (stereo not drawn)	.	-	.	25µM	-
COc1ccc(N2CCN(C(=O)c3cc4ccc5cccnc5c4[nH]3)CC2)cc1	.	?	.	-	-
Cc1cc2ccccc2c[n+]1C	.	.	-	.	.
Clc1ccc(CSc2nnc(-c3cccnc3)o2)cc1	-	11.2µM	-	-	-
O=C(Nc1ccc(F)cc1F)Nc1csc2ccccc12	-	11µM	-	-	-
O=[N+]([O-])c1ccc(-c2ccc(/C=N/Nc3nc(N4CCCCC4)nc(N4CCCCC4)n3)o2)cc1	-	14.1µM	-	-	-
COC(=O)c1cc(-c2ccc(C(C)=O)cc2)c(=O)n2c1CCC2	.	.	.	-	.
CCc1ccc(-c2cc(C)no2)cc1S(=O)(=O)NCCc1ccccc1	-	13µM	-	-	-
CC(=O)Nc1ccc(-c2csc(NC(=O)c3ccc(C)o3)n2)cc1	-	-	-	28.2µM	-
O=[N+]([O-])c1cc(C(F)(F)F)ccc1NCC1CCCO1 (stereo not drawn)	-	14.1µM	-	-	-
Cc1cc(C)cc(NC(=O)Nc2cccs2)c1	.	-	.	-	-
CC(=O)N(C)c1ccc(C=C2C=Cc3ccccc32)cc1	.	14µM	-	.	-
Nc1ccc(/C=C/c2nccc3ccccc23)cc1	.	.	-	.	.
COC(=O)c1ccccc1NC(=S)NC(=O)c1ccc(C)cc1	-	20µM	-	.	-
Cc1ccc(-c2nc3cc(Cl)ccc3o2)cc1NC(=O)COc1ccccc1C	.	.	-	.	.
COc1cccc(Oc2cncnc2-c2ccc(OC)cc2O)c1	?	20µM	?	-	-
Cc1cccc(C)c1NC(=O)C(=O)NCC(c1ccc2c(c1)OCO2)N1CCOCC1 (stereo not drawn)	.	-	.	-	-
CCOC(=O)C1CCN(C(=O)c2cc3ccc(OC)cc3[nH]2)CC1	-	-	-	-	-
Cc1cccc(NC(=O)CN2C(=O)N/C(=C/c3ccc(C)s3)C2=O)c1	-	-	-	.	-
CC(C)Cc1ccc(C(=O)NCc2ccc3c(c2)OCO3)o1	-	14.1µM	-	-	-
Cc1cccc(-n2c(-c3ccccc3)cn3c4c(=O)[nH]c(=O)n(C)c4nc23)c1	.	-	-	-	-
Nc1ccc2c(c1)Cc1cc(N)c(Br)cc1-2	.	-	-	.	-
SMILES	Mito fusion act	TDP-43 yeast inh	aSyn yeast inh	FUS yeast rescue	Abeta yeast res
O=C1CSC(c2ccc(Cl)c(Cl)c2)N1c1nccs1 (stereo not drawn)	-	14µM	-[1.84 µM]	-	-
C=CCC[C@@H](Cc1ccc(F)cc1)C(=O)OC[C@@H]1CCCN1C(=O)[C@@H](CC=C)CC(=O)N(CCO)Cc1ccccc1	.	-	-	20µM	-
CC1CCCCN1C(=S)NC(=O)c1cc(Br)ccc1Cl (stereo not drawn)	-	25µM	-	-	-
CN(C)c1ccnc2sc(C(=O)NCc3ccccc3)c(N)c12	-	?	13µM	-	-
Clc1cccc(CON/C=N/c2ncnc3sccc23)c1	-	3.5µM	-	-	-
COc1ccc(CS(=O)(=O)/C(Cl)=C(/Cl)C(=O)Nc2ccc(OC)nc2)cc1	-	13µM	?	-	-
CCOC(=O)Cc1nc(N2CCN(C=O)CC2)c2c(C)c(C(=O)OCC)sc2n1	.	.	.	-	.
O=C(Nc1c(Cl)cc([N+](=O)[O-])cc1Cl)c1cc(Cl)cc(Cl)c1O	.	.	-	.	.
CCN(CC)c1ccc(C(=O)OCC(=O)NC2CCCCC2C)cc1 (stereo not drawn)	-	-	-	-	-
COC(=O)[C@]12C[C@H](CC(=O)NCc3cccc4ccccc34)C(=O)N(CCc3ccc(OC)c(OC)c3)C1=C[C@H](C(C)C)O[C@@H]2C1CC1	.	.	.	12.6µM	.
Cc1cc(OCCSc2nnc(-c3cccs3)n2C)ccc1Cl	-	?	-	-	-

Assay outcomes from PubChem.
